MCL1-BIM inh: disrupts human MCL1 binding to BIM-BH3 peptide | GST-MCL1 / FITC-Bim-BH3 fluorescence polarization | inhibition, % at 10.9 µM | AID 2057 | Q07820 | hit rate 0.68% among 320,000;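 active means inhibition above the mean inhibition of all tested compounds plus 3 SD, set per campaign, cut at about 40% in these data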;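 further: 0% = DMSO wells and 100% = unlabeled Bim-BH3 peptide control; higher means more loss of mP so more displacement of Bim peptide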
IDE cell activ: IDE (human) activation, cell-based. activation, % at 5.96 µM. HEK cells, FAbeta-B cleavage, fluorescence polarization; 0% vehicle, 100% cell-free pure enzyme wells. P14735. hit rate 0.073% among 340,000. AID 493087;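 active means activation above the mean of all tested compounds plus 3 SD, set per screening campaign, cut at about 17% in these data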
IDE cell inh: inhibits human insulin-degrading enzyme in HEK cells; AID 434962; hit rate 0.41% among 320,000; inhibition, % at 5.59 µM; FAbetaB cleavage, fluorescence polarization; P14735;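 active means percent inhibition above the average of all tested compounds plus 3 SD, set per screening campaign, cut at about 16% in these data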;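 further: IDE supplied by intact live HEK cells; FP after avidin binding of uncleaved biotin substrate so inhibition keeps polarization high; 0% = DMSO wells and 100% = 60 µM reference IDE inhibitor Ii1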
MEX-5 binding: C. elegans MEX-5 TCR-2 RNA binding activity | activity score (negative = inhibition of binding), % at 10 µM | MEX-5/FITC-TCR2 RNA binding, fluorescence polarization; hits give low values | Q9XUB2 | hit rate 0.38% among 300,000 | AID 1832;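 active means inhibition past about -25% in most replicates, and total fluorescence under double the plate's negative control median, limit read from the data; inconclusive means replicates evenly split on the limit, or fluorescence at least double controls; inactive means too little inhibition in most replicates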;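 further: 0% = DMSO and -100% = 5 µM competing unlabeled TCR2 RNA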
GLD-1 RNA inh: GLD-1-TGE RNA interaction inhibition (C. elegans). Q17339. purified GLD-1 + fluorescein TGE RNA, fluorescence polarization. inhibition, % at 5.96 µM. hit rate 0.44% among 320,000;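 active means percent inhibition above a per-plate cutoff, the plate mean of test compounds plus 3 SD, cut at about 30% in these data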;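 further: 0% = DMSO wells with GLD-1 and probe and 100% = wells lacking GLD-1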
Bcl-xL primary: inhibitors of human Bcl-xL; Q07817; GST-Bcl-xL / FITC-Bim BH3 peptide fluorescence polarization; inhibition, % at 10.9 µM; hit rate 0.7% among 320,000; AID 2129;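 active means inhibition above the mean of all tested compounds plus 3 SD, cutoff set per campaign, cut at about 30% in these data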;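 further: 0% = DMSO wells and 100% = unlabeled Bim-BH3 peptide competitor; inhibitors lower millipolarization by displacing the labeled peptide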
Target sequence (Q07817 whole entry, looked up): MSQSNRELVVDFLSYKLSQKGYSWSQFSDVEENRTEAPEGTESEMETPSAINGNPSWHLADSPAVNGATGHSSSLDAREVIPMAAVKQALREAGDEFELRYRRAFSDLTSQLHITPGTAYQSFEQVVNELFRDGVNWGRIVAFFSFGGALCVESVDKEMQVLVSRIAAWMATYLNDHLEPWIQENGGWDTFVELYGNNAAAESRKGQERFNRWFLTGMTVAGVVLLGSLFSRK
BCLXL inh confirm: Bcl-xL (human) inhibition, MCL1 counter-screen confirmation | shares compounds with MCL1-BIM inh | GST-Bcl-xL / FITC-Bim BH3 peptide FP binding | inhibition, % at 10.9 µM | hit rate 54% among 1,700 | AID 2166;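 active means inhibition above a cutoff equal to the mean inhibition of all tested compounds plus 3 SD, cut at about 30% in these data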;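 further: 0% = DMSO wells and 100% = unlabeled Bim BH3 control peptide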
MCL1 BIM confirm: confirmation of human MCL1 and BIM-BH3 interaction inhibitors. hit rate 61% among 1,700. shares compounds with MCL1-BIM inh. inhibition, % at 10.9 µM. AID 2168. GST-MCL1 / FITC-Bim-BH3 fluorescence polarization;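 active means inhibition above the average of all tested compounds plus 3 SD, cut at about 40% in these data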;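 further: 0% = DMSO wells and 100% = unlabeled Bim-BH3 control peptide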
The depositor's hits bear a star; ? = inconclusive; nt = no result given; + = active, no number; ! = not confirmed by another sample. The list is not random: actives were taken first. Their share in the collection is about 1.5%.

SMILES	MCL1-BIM inh	IDE cell activ	IDE cell inh	MEX-5 binding	GLD-1 RNA inh	Bcl-xL primary	BCLXL inh confirm	MCL1 BIM confirm
Cc1[nH]c2ccccc2c1CN1CCCCC1	nt	3	nt	nt	nt	nt	nt	nt
O=C(c1ccc2nc(-c3ccco3)c(-c3ccco3)nc2c1)N1CCC2(CC1)OCCO2	69*	1	6	nt	22	52*	34*	39
COc1ccc(C(=O)N2CCC3(CC2)OCCO3)cc1	1	4	0	1	10	1	nt	nt
Cc1ccc(S(=O)(=O)NCCC(=O)Nc2ccc(Cl)cc2C(=O)c2ccccc2)cc1	-8	4	2	1	4	2	nt	nt
COc1ccc(N2C(=O)NC(=O)/C(=C\c3cn(C)c4ccccc34)C2=O)cc1	5	-1	3	-39*	-10	34*	nt	nt
N#CC(=C(O)c1ccc(S(=O)(=O)N(CCCl)CCCl)cc1)c1nc2ccccc2[nH]1	nt	9	nt	nt	nt	nt	nt	nt
COc1ccc(CN2C(=O)NC(=O)/C(=C/c3ccc([N+](=O)[O-])s3)C2=O)cc1	26	-17	10	-1	-10	22	nt	nt
CC(=O)C1C(N2CC2)CC2C3CC=C4CC(O)CCC4(C)C3CCC21C (stereo not given)	nt	-3	nt	nt	nt	nt	nt	nt
COc1ccc(N2C(=O)NC(=O)/C(=C/c3ccc(N4CCOCC4)cc3)C2=O)cc1	-2	nt	3	-4	-2	3	nt	nt
COC(=O)C1=C(c2ccc(F)cc2F)C[C@@H]2CC[C@H]1N2C(=O)NC1Cc2ccccc2C1	4	0	-4	nt	-1	1	nt	nt
Nc1cccc(N=Cc2c(O)n(Cc3ccc(F)cc3)c(=O)[nH]c2=O)c1	84*	3	-2	0	-63	66*	16	2
COc1ccc(N2C(=O)CC(N3CCC(n4c(=O)[nH]c5ccccc54)CC3)C2=O)cc1 (stereo not given)	-4	1	-1	0	7	3	nt	nt
CCn1cc(C=C2C(=O)NC(=O)NC2=O)c2ccccc21	148*	-5	4	-46*	-14	136*	112*	123*
NC(Cc1cc(O)c(O)cc1O)C(=O)O (stereo not given)	95*	nt	-5	nt	13	67*	55*	96*
Cc1ccc(S(=O)(=O)N[C@@H](CCCCN)C(=O)CCl)cc1	28	-4	5	-5	16	32*	nt	nt
O=[N+]([O-])c1cc(S(=O)(=O)c2ccc(O)c([N+](=O)[O-])c2)ccc1O	47*	2	2	-36*	-3	15	24	72*
Cc1ccc(/C=C2/Sc3ccc(C(=O)N4CCC5(CC4)OCCO5)cc3NC2=O)cc1	125*	0	-2	-29*	75*	106*	108*	131*
COCCNC(=O)Cn1cc(/C=C2\C(=O)NC(=O)N(c3ccccc3F)C2=O)c2ccccc21	-21	-8	2	-86*	-15	-11	nt	nt
O=c1[nH]c(=S)[nH]c(O)c1/C=C1/C=c2ccccc2=N1	92*	-8	-2	0	-16	68*	135*	170*
O=C(O)c1cccc2c1NC(C(=O)O)C1CC(Sc3ccccc3[N+](=O)[O-])C(Cl)C21 (stereo not given)	100*	2	4	nt	14	62*	50*	106*
C=CCN1C(=O)NC(=O)/C(=C\c2ccc(-c3ccccc3[N+](=O)[O-])o2)C1=O	29	5	2	-3	6	5	nt	nt
C=CCN1CCc2cccc3c2[C@H]1Cc1ccc(O)c(O)c1-3	43*	-8	-1	-4	1	23	33*	67*
O=C(CCN1CC1)OCCOC(=O)CCN1CC1	nt	2	nt	nt	nt	nt	nt	nt
COc1cc2c(cc1OC)C13CCN4CC5CCOC6CC(=O)N2C1C6C5CC43 (stereo not given)	nt	1	nt	nt	nt	nt	nt	nt
C[C@]12CCC3C(CC[C@H]4C[C@@H](O)[C@H](O)C[C@]34C)C1CC[C@@H]2O (stereo not given in full)	nt	-3	-4	nt	0	nt	nt	nt
COCCCNP1(=O)OCC(C)([N+](=O)[O-])CO1 (stereo not given)	nt	-1	nt	nt	nt	nt	nt	nt
CC12CCC3c4ccc(OC(=O)N(CCCl)CCCl)cc4CCC3C1CCC2O (stereo not given)	nt	4	nt	nt	nt	nt	nt	nt
